About 720 (42%) of roughly 1,700 compounds were called active.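 The calls were made as follows: active = calcium response below the same-plate mean of wells given acetylcholine alone at its 80%-effect dose, minus 3 SD; inactive = the rest.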 So high a share suggests a set chosen from earlier hits. The list is a sample of the results.

For this assay, the target named is Muscarinic acetylcholine receptor M1 (Rattus norvegicus) (UniProt P08482). Description: rat M1 muscarinic receptor antagonists, confirmation, CHO cells, Fluo-4 calcium, duplicate (AID 677).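 Also: raw fluorescence intensity difference in arbitrary instrument units and not normalized.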 To be noted: ACh EC80 antagonism, at 10 µM, active compounds read low.
Sequence of Muscarinic acetylcholine receptor M1 (Rattus norvegicus) (P08482 whole entry, looked up): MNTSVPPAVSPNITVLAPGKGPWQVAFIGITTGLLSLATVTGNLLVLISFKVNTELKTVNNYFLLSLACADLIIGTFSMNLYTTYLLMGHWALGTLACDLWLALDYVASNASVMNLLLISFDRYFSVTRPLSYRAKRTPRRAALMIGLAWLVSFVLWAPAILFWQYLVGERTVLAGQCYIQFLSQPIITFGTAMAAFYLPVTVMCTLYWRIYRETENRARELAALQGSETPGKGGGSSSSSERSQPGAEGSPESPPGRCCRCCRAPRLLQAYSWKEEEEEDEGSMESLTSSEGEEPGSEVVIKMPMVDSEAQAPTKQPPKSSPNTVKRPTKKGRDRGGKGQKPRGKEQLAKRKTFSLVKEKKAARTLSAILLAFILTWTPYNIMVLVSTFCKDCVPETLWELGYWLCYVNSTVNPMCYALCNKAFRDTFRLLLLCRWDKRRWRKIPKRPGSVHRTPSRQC
As for `COc1ccc(C2NCc3ccc4c(c3-n3cccc32)OCO4)cc1OC` (stereo not given), the calcium response (max-min fluorescence) is 455 (active).
For `COc1ccc(CN2CCN(c3ccccc3F)CC2)c(OC)c1`, the calcium response (max-min fluorescence) was 547 (inactive).
The value for `Fc1ccc(N2CCN(Cc3ccc4c(c3)OCO4)CC2)cc1` was 588 (inactive); that for `CC[N+]1(C)CCCC(OC(=O)C(O)(c2ccccc2)c2ccccc2)C1` (stereo not given) was 17.5 (active); that for `CCOC(=O)C1SC2(C(F)(F)C(F)F)CC1(O)c1c(c(OC)c3occc3c1OC)O2` (stereo not given) was 516 (inactive).

The record behind these values is PubChem BioAssay AID677 (Vanderbilt High Throughput Screening Facility, 2007).
